We go through 39 compounds from PubChem BioAssay.

Activity calls are given as the source filed them.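 The calls were made as follows, unless noted: active = Her2 level under about 52% in both replicate screens, with viability over 70% of control (limit read from the data); inconclusive = Her2 under the limit in one screen only, or viability under 70%; inactive = Her2 level above the set limit.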

The target of one assay is Receptor tyrosine-protein kinase erbB-2 (Homo sapiens) (UniProt P04626). The assay can be described thus: reducers of endogenous Her2 protein level, primary screen, SKBR3 breast tumor cells, AlphaScreen, ATP viability (AID 461).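 Also: lower value means less Her2 protein in the cells.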 Particulars: 18-24 h, at 10 µM, active compounds read low.
Chain of Receptor tyrosine-protein kinase erbB-2 (Homo sapiens) (P04626 whole entry, looked up): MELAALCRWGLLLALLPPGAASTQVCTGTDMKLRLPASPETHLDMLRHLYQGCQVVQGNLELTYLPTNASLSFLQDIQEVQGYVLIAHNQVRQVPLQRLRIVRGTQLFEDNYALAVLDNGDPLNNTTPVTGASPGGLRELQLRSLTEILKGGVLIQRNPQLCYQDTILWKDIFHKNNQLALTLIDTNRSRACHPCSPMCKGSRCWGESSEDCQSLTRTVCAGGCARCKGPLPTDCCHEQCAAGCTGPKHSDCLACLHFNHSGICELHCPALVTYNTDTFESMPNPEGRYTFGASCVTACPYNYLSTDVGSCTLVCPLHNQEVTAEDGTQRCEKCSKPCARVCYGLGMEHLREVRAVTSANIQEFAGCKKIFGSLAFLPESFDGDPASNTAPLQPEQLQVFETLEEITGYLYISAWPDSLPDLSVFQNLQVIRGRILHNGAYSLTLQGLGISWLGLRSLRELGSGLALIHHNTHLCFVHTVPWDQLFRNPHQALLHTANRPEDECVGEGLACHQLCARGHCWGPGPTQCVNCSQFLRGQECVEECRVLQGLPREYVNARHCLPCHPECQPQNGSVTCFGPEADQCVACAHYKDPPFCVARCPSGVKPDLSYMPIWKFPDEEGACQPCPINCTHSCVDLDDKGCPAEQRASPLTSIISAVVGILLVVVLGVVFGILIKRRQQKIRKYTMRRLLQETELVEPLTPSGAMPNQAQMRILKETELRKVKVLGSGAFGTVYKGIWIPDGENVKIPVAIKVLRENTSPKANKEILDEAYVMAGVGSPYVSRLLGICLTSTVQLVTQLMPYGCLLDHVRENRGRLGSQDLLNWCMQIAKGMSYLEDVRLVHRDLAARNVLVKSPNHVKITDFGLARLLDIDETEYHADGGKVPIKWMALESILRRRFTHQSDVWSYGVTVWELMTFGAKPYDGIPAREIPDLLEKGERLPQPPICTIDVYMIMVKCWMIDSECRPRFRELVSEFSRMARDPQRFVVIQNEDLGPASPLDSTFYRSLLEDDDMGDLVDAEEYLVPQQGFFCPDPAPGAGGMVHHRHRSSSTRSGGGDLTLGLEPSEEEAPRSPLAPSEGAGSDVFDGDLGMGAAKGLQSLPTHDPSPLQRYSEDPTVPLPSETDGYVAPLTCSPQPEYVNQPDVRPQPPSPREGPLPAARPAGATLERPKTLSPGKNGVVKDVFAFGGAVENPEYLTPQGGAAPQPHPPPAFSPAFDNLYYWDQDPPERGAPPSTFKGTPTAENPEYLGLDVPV
As to `CCOC(=O)c1sc(NC(=O)c2c(C)nn(Cc3ccccc3)c2C)cc1C`, the Her2 level was 90.5% (inactive).

On to `Cc1nn(-c2nc3ccccc3s2)c(C)c1Oc1ccccc1O`, for which the Her2 level is 79.5% (inactive).

With `Cc1cc(C)c2c(n1)nn1c(N3CCN(c4ccccc4C)CC3)cc(C)nc21`, the Her2 level was 95.5% (inactive).

With `COc1ccc(-c2noc(CCC(=O)NCCCN3CCC(Cc4ccccc4)CC3)n2)cc1`, the Her2 level is 77% (inactive).

As to `Cc1[nH]nc(N=CC2=C(O)CC(C)(C)CC2=O)c1-c1ccc(Cl)cc1`, the Her2 level was 94.5% (inactive).

On to `c1ccc2c(-c3nc(C4CCCCC4)no3)cc(-c3ccncc3)nc2c1`, for which the Her2 level is 69% (inactive).

Regarding `CCCc1nc2ccccc2c(=O)n1NC(=O)c1c(O)c2cccc3c2n(c1=O)CCC3`, the Her2 level is 87.5% (inactive).

Consider `Cc1csc2ncc(C(=O)Nc3ccccc3Cl)c(=O)n12`, for which the Her2 level is 86% (inactive).

Turning to `CN1CC=C2C(C#N)=C(N)C(C#N)(C#N)[C@H](c3cccc(Cl)c3)C2C1` (stereo partly drawn), the Her2 level is 73.5% (inactive).

As to `O=C(NC1CCc2ccccc21)C1CCN(S(=O)(=O)c2ccc(-n3cnnn3)cc2)CC1` (stereo not drawn), the Her2 level is 85% (inactive).

For `N#CC(C(=O)C1CCCCC1)c1nc2ccccc2[nH]1` (stereo not drawn), the Her2 level was 89.5% (inactive).

Take `Cc1nc2ccccc2c(=O)n1NC(=O)c1c(O)c2c(n(CC(C)C)c1=O)CCCC2`: the Her2 level was 73.5% (inactive).

Turning to `COc1ccc(Br)cc1C1N2CC3(C)CN1CC(C)(C2)C3=O` (stereo not drawn), the Her2 level was 89.5% (inactive).

On to `CCn1cc(C(=O)OCC(=O)OC2CC(C)CCC2C(C)C)c(=O)c2ccc(C)nc21` (stereo not drawn), for which the Her2 level was 67.5% (inactive).

With `CCCNC(=O)c1c(N)n(-c2cc(OC)cc(OC)c2)c2nc3ccccc3nc12`, the Her2 level is 73.5% (inactive).

Consider `CCCc1cc(-c2n[nH]c(C)c2-c2ccc(C(=O)OCC)o2)c(O)cc1O`, for which the Her2 level is 72% (inactive).

Consider `N#CC1=C(N)n2c(s/c(=C\c3ccco3)c2=O)=C(C#N)C1c1ccco1` (stereo not drawn), for which the Her2 level was 31.5% (active).

On to `CC1=C(C(=O)OC2CCCCC2)C(c2ccc(C)o2)C2=C(CC(C)(C)CC2=O)N1` (stereo not drawn), for which the Her2 level was 83% (inactive).

Regarding `O=C(Nc1sc2c(c1C(=O)NCc1ccco1)CCCC2)c1ccc2c(c1)OCO2`, the Her2 level is 92.5% (inactive).

For `COc1ccc(CC(=O)NCc2cccs2)cc1`, the Her2 level was 103% (inactive).

In the case of `COc1ccc(/C=N/n2cc(-c3ccc(OC)cc3)nc2N)cc1`, the Her2 level is 99% (inactive).

In the case of `CCn1c(CNc2ccc(OC)cc2)nnc1SCC(=O)c1ccc(OC)cc1`, the Her2 level was 91% (inactive).

As for `Cc1ccccc1OCCCN1C(=O)C(=O)c2cccc(C)c21`, the Her2 level was 72% (inactive).

Consider `CCOC(=O)c1sc(NC(=O)CSc2n[nH]c(-c3ccccc3)n2)c(C#N)c1C`, for which the Her2 level is 65.5% (inactive).

`CCSc1nnc(NC(=O)c2ccccn2)s1`: the Her2 level is 80.5% (inactive).

Turning to `CCOc1cccc(-n2nnnc2-c2ccc(OC)cc2)c1`, the Her2 level was 90% (inactive).

On to `O=C(NCc1ccco1)c1cc2c(s1)CSC2`, for which the Her2 level was 88% (inactive).

For `CC(=O)c1ccccc1Oc1nc(CN2CCOCC2)nc2scc(-c3cccs3)c12`, the Her2 level was 79% (inactive).

As for `C=CCn1c(N)c(C(=O)OC(C)(C)C)c2nc3ccccc3nc21`, the Her2 level was 90.5% (inactive).

As to `CCOC(=O)c1sc(Nc2nc3c(OC)cccc3s2)nc1C`, the Her2 level was 72% (inactive).

Turning to `COc1ccc(N2CCN(Cc3cc(=O)oc4cc(C)c(Cl)c(C)c34)CC2)cc1`, the Her2 level is 83.5% (inactive).

Regarding `O=C(c1cc(-c2ccco2)nn1-c1cccc(Cl)c1)N1CCCCC1`, the Her2 level is 84.5% (inactive).

In the case of `CCOC(=O)c1sc2nc(N3CCCC3)c3c(c2c1N)CC(C)(C)OC3`, the Her2 level was 80.5% (inactive).

Take `CCC(Sc1nc2n[nH]c(C)c2c(=N)n1-c1cc(Cl)ccc1C)C(=O)N1CCOCC1` (stereo not drawn): the Her2 level was 96% (inactive).

With `O=C(Nc1ccc(F)cc1)N(Cc1ccco1)Cc1cc2cc3c(cc2[nH]c1=O)OCO3`, the Her2 level is 90.5% (inactive).

Regarding `N#CC1=C(SCC(=O)NC23CC4CC(CC(C4)C2)C3)NC(=O)C(C#N)C12CCCCC2` (stereo not drawn), the Her2 level is 76% (inactive).

As to `CCOC(=O)c1nnc2cc(-c3ccc(Br)cc3)nn2c1C`, the Her2 level was 93.5% (inactive).

Consider `CCOC(=O)c1c(NC(=O)Cn2c(C)nc3ccccc32)sc2c1CCC2`, for which the Her2 level was 107% (inactive).

In the case of `COc1ccc(C2=NOC(C(=O)Nc3cc(Br)ccc3O)C2)cc1OC` (stereo not drawn), the Her2 level was 89% (inactive).

System in the next assay: not listed separately
Nature of the assay: SK-BR-3 cell growth inhibitors, pilot screen, 24 h, human (AID 572;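 active = viability at or below 10% of carrier control in both of two separate runs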;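 also: compound exposure lasted between 18 and 24 h rather than exactly 24 h; 100% = carrier-treated control wells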). Particulars: SK-BR-3 viability, CellTiter-Glo luminescence, at 10 µM, active compounds read low.
Take `CCOC(=O)c1sc(NC(=O)c2c(C)nn(Cc3ccccc3)c2C)cc1C`: the viability is 82.5% (inactive).

Take `Cc1nn(-c2nc3ccccc3s2)c(C)c1Oc1ccccc1O`: the viability was 102% (inactive).

Turning to `Cc1cc(C)c2c(n1)nn1c(N3CCN(c4ccccc4C)CC3)cc(C)nc21`, the viability was 73.5% (inactive).

For `COc1ccc(-c2noc(CCC(=O)NCCCN3CCC(Cc4ccccc4)CC3)n2)cc1`, the viability is 87.5% (inactive).

Regarding `Cc1[nH]nc(N=CC2=C(O)CC(C)(C)CC2=O)c1-c1ccc(Cl)cc1`, the viability was 94.5% (inactive).

As for `c1ccc2c(-c3nc(C4CCCCC4)no3)cc(-c3ccncc3)nc2c1`, the viability was 72.5% (inactive).

As for `CCCc1nc2ccccc2c(=O)n1NC(=O)c1c(O)c2cccc3c2n(c1=O)CCC3`, the viability is 113% (inactive).

Turning to `Cc1csc2ncc(C(=O)Nc3ccccc3Cl)c(=O)n12`, the viability is 87.5% (inactive).

In the case of `CN1CC=C2C(C#N)=C(N)C(C#N)(C#N)[C@H](c3cccc(Cl)c3)C2C1` (stereo partly drawn), the viability is 94% (inactive).

Take `O=C(NC1CCc2ccccc21)C1CCN(S(=O)(=O)c2ccc(-n3cnnn3)cc2)CC1` (stereo not drawn): the viability is 74.5% (inactive).

Turning to `N#CC(C(=O)C1CCCCC1)c1nc2ccccc2[nH]1` (stereo not drawn), the viability was 91.5% (inactive).

For `Cc1nc2ccccc2c(=O)n1NC(=O)c1c(O)c2c(n(CC(C)C)c1=O)CCCC2`, the viability is 88.5% (inactive).

Take `COc1ccc(Br)cc1C1N2CC3(C)CN1CC(C)(C2)C3=O` (stereo not drawn): the viability was 114% (inactive).

For `CCn1cc(C(=O)OCC(=O)OC2CC(C)CCC2C(C)C)c(=O)c2ccc(C)nc21` (stereo not drawn), the viability was 94.5% (inactive).

As to `CCCNC(=O)c1c(N)n(-c2cc(OC)cc(OC)c2)c2nc3ccccc3nc12`, the viability was 89% (inactive).

Regarding `CCCc1cc(-c2n[nH]c(C)c2-c2ccc(C(=O)OCC)o2)c(O)cc1O`, the viability was 78% (inactive).

For `N#CC1=C(N)n2c(s/c(=C\c3ccco3)c2=O)=C(C#N)C1c1ccco1` (stereo not drawn), the viability is 100% (inactive).

Take `CC1=C(C(=O)OC2CCCCC2)C(c2ccc(C)o2)C2=C(CC(C)(C)CC2=O)N1` (stereo not drawn): the viability is 77.5% (inactive).

For the compound `O=C(Nc1sc2c(c1C(=O)NCc1ccco1)CCCC2)c1ccc2c(c1)OCO2`, the viability was 89.5% (inactive).

`COc1ccc(CC(=O)NCc2cccs2)cc1`: the viability is 90% (inactive).

Take `COc1ccc(/C=N/n2cc(-c3ccc(OC)cc3)nc2N)cc1`: the viability is 85% (inactive).

In the case of `CCn1c(CNc2ccc(OC)cc2)nnc1SCC(=O)c1ccc(OC)cc1`, the viability is 110% (inactive).

Regarding `Cc1ccccc1OCCCN1C(=O)C(=O)c2cccc(C)c21`, the viability was 106% (inactive).

Regarding `CCOC(=O)c1sc(NC(=O)CSc2n[nH]c(-c3ccccc3)n2)c(C#N)c1C`, the viability was 122% (inactive).

Consider `CCSc1nnc(NC(=O)c2ccccn2)s1`, for which the viability was 92% (inactive).

Take `CCOc1cccc(-n2nnnc2-c2ccc(OC)cc2)c1`: the viability was 107% (inactive).

In the case of `O=C(NCc1ccco1)c1cc2c(s1)CSC2`, the viability is 97.5% (inactive).

With `CC(=O)c1ccccc1Oc1nc(CN2CCOCC2)nc2scc(-c3cccs3)c12`, the viability is 87.5% (inactive).

`C=CCn1c(N)c(C(=O)OC(C)(C)C)c2nc3ccccc3nc21`: the viability is 102% (inactive).

With `CCOC(=O)c1sc(Nc2nc3c(OC)cccc3s2)nc1C`, the viability was 81.5% (inactive).

Turning to `COc1ccc(N2CCN(Cc3cc(=O)oc4cc(C)c(Cl)c(C)c34)CC2)cc1`, the viability is 93.5% (inactive).

Consider `O=C(c1cc(-c2ccco2)nn1-c1cccc(Cl)c1)N1CCCCC1`, for which the viability was 111% (inactive).

`CCOC(=O)c1sc2nc(N3CCCC3)c3c(c2c1N)CC(C)(C)OC3`: the viability is 75.5% (inactive).

Regarding `CCC(Sc1nc2n[nH]c(C)c2c(=N)n1-c1cc(Cl)ccc1C)C(=O)N1CCOCC1` (stereo not drawn), the viability is 92.5% (inactive).

`O=C(Nc1ccc(F)cc1)N(Cc1ccco1)Cc1cc2cc3c(cc2[nH]c1=O)OCO3`: the viability is 86.5% (inactive).

Take `N#CC1=C(SCC(=O)NC23CC4CC(CC(C4)C2)C3)NC(=O)C(C#N)C12CCCCC2` (stereo not drawn): the viability was 74% (inactive).

For `CCOC(=O)c1nnc2cc(-c3ccc(Br)cc3)nn2c1C`, the viability is 76.5% (inactive).

For the compound `CCOC(=O)c1c(NC(=O)Cn2c(C)nc3ccccc32)sc2c1CCC2`, the viability was 107% (inactive).

As for `COc1ccc(C2=NOC(C(=O)Nc3cc(Br)ccc3O)C2)cc1OC` (stereo not drawn), the viability is 108% (inactive).
